This is a sample that favours compounds with a hit; in the whole collection about 19% have one here.
KB-3-1 cytotox – qHTS assay for MDR1-selective chemotherapeutics: Primary screen using the parental adenocarcinoma cell KB-3-1; Potency, µM (series often up to 46.1 µM), actives largely listed as cytotoxic; KB-3-1 viability, CellTiter-Glo ATP luminescence, 72 h; AID 1347075, 2019; 400,000 compounds, 1.4% hits; note: nearly all actives have a fitted effect of over 60% in size
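Cytotoxicity measured as CellTiter-Glo luminescence after 72 h at 37 C. Compound titrations were pinned onto drug-naive KB-3-1 parental adenocarcinoma cells grown in DMEM with 10% FBS, and normalized data fitted to concentration-response curves.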
HT1080NT lethal – qHTS for induction of synthetic lethality in tumor cells producing 2HG: qHTS for the HT-1080-NT fibrosarcoma cell line. 360,000 compounds, 1.6% hits. HT-1080-NT fibrosarcoma viability, CellTiter-Glo ATP luminescence, 48 h. Potency, µM (titrated, usually from 46.1 µM), without a hit: top-dose activity, negative = less viability, most hits filed as cytotoxic;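 note: NT is the 2HG producing partner of a matched IDH1 knockdown line; 0% = DMSO-treated cells and -100% = media-only wells without cells; nearly all actives have a fitted effect of over 55% in size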
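Read-out is CellTiter-Glo luminescence after 10 minutes at room temperature, following 48 hours' compound treatment of HT-1080-NT cells (750 cells/well, RPMI, 5% FBS, 37 degrees C).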
DT40 TDP1 no CPT – qHTS for Inhibitors of human tyrosyl-DNA phosphodiesterase 1 (TDP1): qHTS in cells in absence of CPT | DT40 Tdp1-/- hTDP1 cells, no CPT, ATP luminescence, 48 h | 420,000 compounds, 15% hits | Potency, µM (highest dose often 46.2 µM), for the others: at the top dose activity change, negative = growth inhibition, usual class: inhibitors; note: nearly all actives have a fitted effect of over 55% in size
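Readout: luminescence from CellTiter-Glo after 30 min in the dark at RT. Cells: DT40 Tdp1-/- with stable hTDP1, 400/well. Exposure: compounds alone, ≥48 hr, 37 °C.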
HT1080 IDH1KD tx – qHTS for induction of synthetic lethality in tumor cells producing 2HG: qHTS for the HT-1080-IDH1KD cell line. HT-1080 IDH1 knockdown viability, ATP luminescence, 48 h. Potency, µM (top dose mostly 46.1 µM), for the others: at the highest dose activity, negative = toxicity, actives largely listed as cytotoxic. 360,000 compounds, 2% hits;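 note: 0% = DMSO wells and -100% = cell-free medium wells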
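IDH1KD HT-1080 cells, 750/well, RPMI + 5% FBS; compound pinned after 2 h settling; 48 h, 37 °C; CellTiter-Glo luminescence; % activity normalised to DMSO and no-cell wells; curves fitted, classed by r2 and efficacy.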
KB-V1 MDR tox – qHTS assay for MDR1-selective chemotherapeutics: Primary screen using the drug-selected MDR subline cells KB-V1; KB-V1 MDR cells viability, CellTiter-Glo, 72 h; Potency, µM (highest dose often 46.1 µM), actives largely listed as cytotoxic; 400,000 compounds, 3.4% hits; note: nearly all actives have a fitted effect of over 60% in size
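KB-V1 MDR subline cells in DMEM (phenol-red free, 10% FBS) exposed to compounds in qHTS concentration series for 72 h at 37 degrees C. Viability read by CellTiter-Glo luminescence; concentration-effect curves fitted after normalization and correction.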
TDP1 cell CPT – qHTS for Inhibitors of human tyrosyl-DNA phosphodiesterase 1 (TDP1): qHTS in cells in presence of CPT. AID 686979, 2013. Potency, µM (top dose mostly 46.2 µM), inactives show at the highest dose activity change, negative = growth inhibition, most hits filed as inhibitors. 420,000 compounds, 12% hits. chicken DT40 Tdp1-/-;hTDP1 cells + 20 nM CPT, ATP luminescence, 48 h; note: nearly all actives have a fitted effect of over 55% in size
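Chicken DT40 Tdp1-/- cells stably complemented with human TDP1 were seeded at 400 cells/well in medium containing 20 nM camptothecin, exposed to pin-transferred compounds, and grown at 37 °C for at least 48 hr. Viability was read as ATP luminescence.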
* marks the source's active call; other numbers are inactive results; i = inactive; ? = inconclusive; · = not tested or not shown; [ ] = remark or other dose. Calls come from the whole dose curve; as a rule, active = well fitted curve in the direction sought with a large enough effect; inconclusive = small, poorly fitted or top-dose-only effect, or another doubt; inactive = no such curve, though single readings can be large; an effect the other way counts as inactive or inconclusive. Unless noted, % is set by controls: 0 for no effect and ±100 for the full control effect; potency is the fitted concentration of half-maximal effect.

SMILES	KB-3-1 cytotox	HT1080NT lethal	DT40 TDP1 no CPT	HT1080 IDH1KD tx	KB-V1 MDR tox	TDP1 cell CPT
COc1cc(OC)cc(C(=O)N2CCCC(n3cc(C(=O)NCC(C)C)nn3)C2)c1 (stereo unspecified)	·	·	-7%	·	·	16%[9.04 µM]
O=C1CCC[C@@H]2C[C@@]3(C[C@@H]4CCN1[C@H]24)Nc1cc([N+](=O)[O-])ccc1NC3=NC1CCCCC1	i	-7%	11µM*	-6%	i	26µM*
CCN(CC)C(=O)c1sc2c(c1C)c(=O)n(-c1ccc(C)c(C)c1)c(=O)n2Cc1cccc(Cl)c1	i	·	?	·	i	21µM*
O=C(c1cc(S(=O)(=O)N2CCOCC2)c(Cl)cc1Cl)N1CCN(S(=O)(=O)c2cccc(F)c2)CC1	i	-3%	?	-10%	i	-9%
COc1ccc(CCNC(=O)c2ccc3c(c2)ncn3-c2ccc(C(C)C)cc2)cc1OC	i	·	18µM*	·	?	10µM*
CCCCNC(=O)c1nc(C2CCN(S(=O)(=O)c3cccc(C(F)(F)F)c3)CC2)oc1-c1ccccc1	i	-2%	8.2µM*	-5%	i	9.2µM*
Brc1cccc(CNCCCN2CCOCC2)c1	i	-1%	?	4%	i	23µM*
CCCCn1c(/C=C/c2ccco2)nc2ccccc21	i	16%	?	12%	i	18µM*
Cc1cccc(CN2[C@@H](CC(C)C)COCCS2(=O)=O)c1	i	22%	-28%	-5%	i	-13%
Cc1sc2ncn(CC(=O)NCC(=O)N(C)C3CCCCC3)c(=O)c2c1C	i	-2%	0%	-4%	23µM*	7%
CC(C)OC(=O)NC(C)(C)COC(=O)Nc1cccc(Cl)c1	?	-24%	?	-18%	9.2µM*	?
Oc1c(C(Nc2ccccn2)c2ccccn2)ccc2cccnc12 (stereo unspecified)	15µM*	?	0.82µM*	8.2µM*	5.8µM*	0.82µM*
CCn1c(SCC(=O)NCc2ccc3c(c2)OCO3)nnc1-c1ccco1	i	-1%	-6%	12%	i	8%
C[C@H]1CN([C@@H](C)CO)C(=O)CCCn2cc(nn2)CO[C@@H]1CN(C)S(=O)(=O)c1ccc(C#N)cc1	i	-5%	-30%	8%	i	11%
Cc1ccc(C(=O)Nc2cccc(Oc3ccccc3)c2)o1	i	2%	?	-12%	?	18µM*
CC(=O)Nc1ccc(OCC(=O)NCc2ccc3c(c2)OCO3)cc1	i	11%	-4%	15%	i	4%
CCC1(c2ccc(F)cc2)NC(=O)N(CC(=O)Nc2ccc(-c3nc4ccc(C)cc4s3)cc2)C1=O (stereo unspecified)	i	?	6.5µM*	?	i	13µM*
COc1ccc(NC(=O)C(c2ccccc2F)n2c(=O)c(-c3cc4ccccc4[nH]3)nc3ccccc32)cc1 (stereo unspecified)	i	?	13µM*	?	i	16µM*
Cc1ccc([N+](=O)[O-])c2c1C(N1CCCC1)C(C)(C)O2 (stereo unspecified)	i	-1%	?	7%	i	?
COc1ccc(NC(=O)C2(C)Cc3c(-c4cccc(C(N)=O)c4)ccnc3O2)cc1 (stereo unspecified)	7.3µM*	?	3.7µM*	?	?	3.7µM*
Cn1nc(C(=O)Nc2ccc(S(=O)(=O)Nc3ncccn3)cc2)ccc1=O	i	27%	2%	14%	?	5%
O=C(NC1CCN(C(=O)N2c3ccccc3Sc3ccccc32)CC1)c1ccco1	?	?	21µM*	21µM*	i	?
CCN1CCOC(=O)C1CC(=O)Nc1ccc(Br)cc1 (stereo unspecified)	i	·	?	·	i	23µM*
COc1ccc(NC(=O)c2cnc(C)cn2)cc1-n1cnnn1	i	-13%	-13%	-27%	i	-14%
COc1ccc(-c2cc(C(=O)OCC(=O)Nc3cc(C)on3)c3ccccc3n2)cc1OC	i	10%	-18%	14%	i	-12%
SMILES	KB-3-1 cytotox	HT1080NT lethal	DT40 TDP1 no CPT	HT1080 IDH1KD tx	KB-V1 MDR tox	TDP1 cell CPT
CC(C)(C)c1csc(N/N=C/c2ccc(O)cc2)n1	i	-6%	?	-7%	i	?
COCCNC(=O)Nc1ccc2c(c1)N(C)C(=O)c1ccccc1S2	i	-5%	-12%	0%	i	9%
COc1ccc(/C=C/C(=O)NC(=S)NNC(=O)c2cccnc2)cc1OC	i	-1%	-26%	-9%	i	-10%
Clc1ccc(-c2c[n+](Cc3ccc(Br)cc3)c3n2CCCCC3)cc1	?	?	2.6µM*	?	i	2.6µM*
CCN1CCN(C(c2ccccc2)c2nnnn2C(C)(C)C)CC1 (stereo unspecified)	i	14%	2%	11%	i	-4%
CC(C)CNc1ncnc2onc(-c3ccc(Cl)cc3)c12	i	·	-25%	·	i	-27%
COc1ccc(CN2C(=O)CCC2(C)c2nnnn2-c2c(C)cccc2C)cc1 (stereo unspecified)	i	-2%	?	5%	?	?
COc1ccc(NC(=O)COC(=O)c2ccc(OC)c(S(=O)(=O)N3CCCC3)c2)cc1OC	i	1%	?	5%	i	?
Cc1ccc(C)c2[nH]c(=O)c(CN(CC3CCCO3)C(=O)NC3CCCCC3)cc12 (stereo unspecified)	i	?	?	-15%	15µM*	23µM*
